Screening results as filed in PubChem.
Pf growth 96h: Primary qHTS for delayed death inhibitors of the malarial parasite plastid, 96 hour incubation; P. falciparum luciferase reporter growth, 96 h; Potency, µM (titrated, usually from 28.7 µM), for the others: at the highest dose activity change, negative = inhibition, most hits filed as inhibitors; 6.9% of 320,000 active; AID 504834, 2011; further: on the % scale 0 is the no-effect control and ±100 the full control effect
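Two-generation exposure (96 h) targets delayed-death phenotype. Reporter parasites carrying integrated firefly luciferase, in red cells at 2% hematocrit and 0.05% parasitemia final, kept at 37 C, 5% CO2; luminescence loss indicates inhibition.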
Pf growth 48h: Primary qHTS for delayed death inhibitors of the malarial parasite plastid, 48 hour incubation; P. falciparum luciferase growth in erythrocytes, 48 h; Potency, µM (doses to about 28.7 µM), for inactives: top-dose activity change, negative = inhibition, most hits filed as inhibitors; 5.9% of 310,000 active; AID 504832, 2011; further: on the % scale 0 is the no-effect control and ±100 the full control effect
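Growth was read as firefly luciferase luminescence after a 48 h, 37 C, 5% CO2 exposure of compounds to reporter-bearing P. falciparum cultures (0.1% parasitemia, 2% hematocrit final) in Albumax-supplemented RPMI 1640.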
SARS PLpro yeast: qHTS of Yeast-based Assay for SARS-CoV PLP. S. cerevisiae expressing SARS-CoV PLpro, growth rescue. Potency, µM (top dose mostly 32.9 µM), without a hit: at the top dose activity, positive = growth rescue, usual class: activators. 0.19% of 330,000 active; calls by dose curve; further: 0% is about no effect; nearly all actives have a fitted effect of over 55% in size
AmpC detergent: qHTS Inhibitors of AmpC Beta-Lactamase (assay with detergent) | AID 485294, 2010 | 0.041% of 370,000 active | Potency, µM (top dose mostly 114 µM), without a hit: at the highest dose activity change, negative = inhibition, most hits filed as inhibitors | P00811 | AmpC hydrolysis of nitrocefin, absorbance 480 nm, 0.01% Triton;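 further: 0% = no-compound wells and -100% = no-enzyme wells; nearly all actives have a fitted effect of over 25% in size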
Target sequence (P00811 whole entry, looked up): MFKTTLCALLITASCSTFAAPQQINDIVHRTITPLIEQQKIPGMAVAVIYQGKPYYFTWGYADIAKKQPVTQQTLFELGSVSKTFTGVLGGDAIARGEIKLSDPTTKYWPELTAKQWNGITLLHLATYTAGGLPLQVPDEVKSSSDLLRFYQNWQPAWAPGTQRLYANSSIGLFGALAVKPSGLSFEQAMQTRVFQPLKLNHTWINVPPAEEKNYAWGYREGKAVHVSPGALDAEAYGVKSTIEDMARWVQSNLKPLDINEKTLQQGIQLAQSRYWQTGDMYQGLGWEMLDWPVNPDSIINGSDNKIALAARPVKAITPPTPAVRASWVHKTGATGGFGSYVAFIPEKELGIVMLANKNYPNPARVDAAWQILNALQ
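AmpC (5.3 nM in the dispensed reagent) in 20 mM phosphate pH 7.0 with 0.01% (detergent screen) or 0.0001% Triton X-100 was preincubated with compounds for 15 min at room temperature. Nitrocefin was then added from an 800 uM solution, and hydrolysis was followed at 480 nm.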
AmpC inh no detg: qHTS Inhibitors of AmpC Beta-Lactamase (assay without detergent); P00811; AmpC nitrocefin hydrolysis, absorbance 480 nm, 0.0001% Triton; Potency, µM (highest dose often 57.1 µM), without a hit: top-dose activity change, negative = inhibition, most hits filed as inhibitors; 0.52% of 330,000 active;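 further: plate controls were no compound for no effect and no enzyme for full effect; nearly all actives have a fitted effect of over 20% in size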
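20 mM phosphate pH 7.0 + 0.01% (detergent screen) or 0.0001% Triton X-100; 5.3 nM AmpC reagent; cpd preinc 15 min RT; nitrocefin (800 uM stock) to start; A480 q20 s × 4 min; Activity was normalised to no-enzyme and no-compound control wells.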
Sm TGR block: qHTS Assay for the Inhibitors of Schistosoma Mansoni Peroxiredoxins; Schistosoma mansoni thioredoxin glutathione reductase (TGR), Q962Y6; purified TGR, DTNB reduction, TNB absorbance 405 nm; Potency, µM (series often up to 114 µM), inactives show at the top dose activity change, negative = inhibition, actives largely listed as inhibitors; 3% of 360,000 active; further: on the % scale 0 is the no-effect control and ±100 the full control effect; nearly all actives have a fitted effect of over 60% in size
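Kinetic colorimetric format: TGR-catalysed, NADPH-driven DTNB reduction monitored via TNB absorbance. Enzyme dispensed at 20 nM; compound exposure 15 min at room temperature before reaction start.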
An asterisk follows results filed as active. In the library only some 12% were active in any assay of this set; here they are far more common. Unless noted, the call rests on the fitted dose curve; in most records, active means well fitted curve in the direction sought with a large enough effect; inconclusive means small, poorly fitted or top-dose-only effect, or another doubt; inactive means no such curve, though single readings can be large; an effect the other way counts as inactive or inconclusive. Potency means the concentration at half of the fitted maximal effect.

How did COc1ccc(C(=O)Nc2c(C(C)(C)C)nn(C)c2C(C)(C)C)cc1 do in these assays?
Pf growth 96h: 50.4%; Pf growth 48h: 7.6%; SARS PLpro yeast: -0.3%; AmpC detergent: 9.5%; AmpC inh no detg: -18.3%; Sm TGR block: 6.1%

What do the screens show for `OCC1CCN(Cc2cn(Cc3ccccc3)nc2-c2cc3ccccc3o2)CC1`?
Pf growth 96h: inconclusive; Pf growth 48h: inconclusive; SARS PLpro yeast: -0.3%; AmpC detergent: inconclusive; AmpC inh no detg: 107.8%; Sm TGR block: 1.2%

Results for CC(C)CN=C(NS(=O)(=O)c1ccccc1)C(Cl)(Cl)Cl ?
Pf growth 96h: 10.4µM*; Pf growth 48h: 2.62µM*; SARS PLpro yeast: -29.8%; AmpC detergent: inconclusive; AmpC inh no detg: -17.0%; Sm TGR block: -27.0%

What do the screens show for `Cc1ccc(NC(=O)c2nnn(CC(=O)Nc3ccc4c(c3)OCO4)c2N)cc1C`?
Pf growth 96h: 0.0%; Pf growth 48h: 23.4%; SARS PLpro yeast: 14.4%; AmpC detergent: -13.8%; AmpC inh no detg: -49.1%; Sm TGR block: -1.5%

How did O=C(NCc1cccnc1)C(Cl)(Cl)Cl do in these assays?
Pf growth 96h: 3.7µM*; Pf growth 48h: -13.3%; SARS PLpro yeast: -16.2%; AmpC detergent: -10.1%; AmpC inh no detg: -10.7%; Sm TGR block: -0.6%

Results for Cc1ccccc1Oc1nc2c(C)cccn2c(=O)c1/C=C(\C#N)C(=O)NC1CCS(=O)(=O)C1 (centres undefined) ?
Pf growth 96h: 11.7µM*; Pf growth 48h: 5.86µM*; SARS PLpro yeast: -1.0%; AmpC detergent: -4.4%; AmpC inh no detg: 121.6%; Sm TGR block: -27.0%

Results for Cc1ccc(NS(=O)(=O)c2ccc(OCC(=O)Nc3cccc([N+](=O)[O-])c3)c(C)c2)cc1 ?
Pf growth 96h: 14.7µM*; Pf growth 48h: inconclusive; SARS PLpro yeast: -0.6%; AmpC detergent: -8.9%; AmpC inh no detg: inconclusive; Sm TGR block: 10.7%

What do the screens show for `O=C(CSc1nnc(CCc2nc3ccccc3[nH]2)n1-c1ccccc1)NCc1ccccc1`?
Pf growth 96h: 10.4µM*; Pf growth 48h: inconclusive; SARS PLpro yeast: -29.4%; AmpC detergent: -2.8%; AmpC inh no detg: 38.3%; Sm TGR block: 12.1%

Results for COC(=O)C1C(=O)C2=C(CC1C)NC(=O)CC2c1ccc(F)cc1 (centres undefined) ?
Pf growth 96h: 3.8%; Pf growth 48h: 14.7µM*; SARS PLpro yeast: 1.9%; AmpC detergent: 1.1%; AmpC inh no detg: -7.4%; Sm TGR block: 5.4%

What do the screens show for `CCOC(=O)c1c(C)n(-c2ccc(C)cc2)c2ccc(O)c(CN(C)C)c12`?
Pf growth 96h: 31.8%; Pf growth 48h: 10.4µM*; SARS PLpro yeast: -0.1%; AmpC detergent: -1.7%; AmpC inh no detg: 62.9%

How did COc1ccc(C(CNC(=O)c2ccccc2C)N2CCCC2)cc1 (centres undefined) do in these assays?
Pf growth 96h: -17.9%; SARS PLpro yeast: 3.0%; AmpC detergent: -2.1%; AmpC inh no detg: -4.8%; Sm TGR block: -0.7%

How did CCN(CC)c1ccc(NC(=O)Cn2cc3c(n2)CCCC3)c(C)c1 do in these assays?
AmpC detergent: 16.0%; Sm TGR block: -0.7%

What do the screens show for `Cc1ccc(OCCCCNC(C)(C)C)c([N+](=O)[O-])c1`?
Pf growth 96h: 3.7µM*; Pf growth 48h: inconclusive; SARS PLpro yeast: 4.7%; AmpC detergent: -2.0%; AmpC inh no detg: -7.5%; Sm TGR block: -7.6%

How did COc1ccc(C2NC(=O)NC(C)=C2C(=O)OC2CCC(C)CC2)cc1 (centres undefined) do in these assays?
Pf growth 96h: inconclusive; Pf growth 48h: 4.3%; SARS PLpro yeast: 25.5%; AmpC detergent: 1.0%; AmpC inh no detg: 21.1%; Sm TGR block: -11.9%

What do the screens show for `CCn1ncc(/C=N/NS(=O)(=O)c2ccc(Cl)cc2)c1C`?
Pf growth 96h: 6.4%; Pf growth 48h: 12.6%; SARS PLpro yeast: -0.2%; AmpC detergent: -9.3%; AmpC inh no detg: -16.7%; Sm TGR block: 9.8%

What do the screens show for `CCOc1ccccc1N=Nc1c(C)[nH]n(C(N)=S)c1=O`?
Pf growth 96h: inconclusive; Pf growth 48h: -0.5%; SARS PLpro yeast: 1.1%; AmpC detergent: -5.8%; AmpC inh no detg: -18.8%; Sm TGR block: -9.1%

Results for FC(F)(F)c1cccc(N2Cc3ccccc3C2)c1 ?
Pf growth 96h: 45.8%; Pf growth 48h: 13.1µM*; SARS PLpro yeast: -4.5%; AmpC detergent: -15.5%; AmpC inh no detg: -7.7%; Sm TGR block: -14.9%

What do the screens show for `COc1ccc(C(CNC(=O)c2ccc(S(=O)(=O)N(C)C)cc2)N2CCCC2)cc1` (centres undefined)?
Pf growth 96h: inconclusive; Pf growth 48h: 10.4µM*; SARS PLpro yeast: 1.9%; AmpC detergent: -2.6%; AmpC inh no detg: 7.3%; Sm TGR block: -14.9%

How did Cc1ccc(S(=O)(=O)N2CCN(C(=S)NCc3ccc4c(c3)OCO4)CC2)cc1 do in these assays?
Pf growth 96h: inconclusive; Pf growth 48h: 1.85µM*; SARS PLpro yeast: -1.1%; AmpC detergent: -10.6%; AmpC inh no detg: -42.5%; Sm TGR block: -2.4%

What do the screens show for `CCO[C@H]1OC(C(=O)N2CCN(Cc3ccccc3)CC2)=C[C@@H](C)[C@@H]1CCCO`?
Pf growth 96h: 0.0%; Pf growth 48h: 4.1%; SARS PLpro yeast: 1.3%; AmpC detergent: 1.4%; AmpC inh no detg: 89.1%; Sm TGR block: -35.1%

How did O=C(Cn1c(=O)nc(-c2ccccc2F)c2cc(Cl)ccc21)Nc1ccccc1C(F)(F)F do in these assays?
AmpC detergent: 9.0%; Sm TGR block: 3.5%

Results for CCc1ccc(N2Cc3ccccc3C2)cc1 ?
Pf growth 96h: inconclusive; Pf growth 48h: -87.9%; SARS PLpro yeast: -3.2%; AmpC detergent: 6.8%; AmpC inh no detg: -19.1%; Sm TGR block: 17.8µM*

What do the screens show for `O=C(CN1C(=O)NC2(CCCC2)C1=O)Nc1cccc(Cl)c1Cl`?
Pf growth 96h: 43.6%; Pf growth 48h: 24.0%; SARS PLpro yeast: -0.1%; AmpC detergent: inconclusive; AmpC inh no detg: -3.1%; Sm TGR block: -4.3%

What do the screens show for `O=[N+]([O-])c1ccc(Oc2ccc(F)cc2)c2ccncc12`?
Pf growth 48h: 9.28µM*; SARS PLpro yeast: -37.9%; AmpC detergent: 0.5%; AmpC inh no detg: -26.4%; Sm TGR block: 6.1%
